Assay results from the supplement of paper PMC10849652.
About 7,900 targets were measured; listed, in parts, are those with a hit and a random draw of the rest. About 0.6% of all pairs of compound and target were hits.

What was measured:
Assay in all cases: log2 fold change, soluble protein after heating vs DMSO (PISA); higher = thermal stabilisation; K562 cells, 10 uM, 30 min; active = over 0.2 and 3.5 SD of the protein, either way, in both replicates (recomputed)
IRAK-1-4 Inhibitor I = compound: C1COCCN1CCN2C3=CC=CC=C3N=C2NC(=O)C4=CC(=CC=C4)[N+](=O)[O-] [IRAK-1-4 Inhibitor I]
Outline: (§1)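 K562 cells at 2×10^6 cells/mL were exposed to 10 μM compound for 30 min, then aliquots were heated for 3 min across 48°C-58°C, pooled, and extracted in PBS containing 0.5% NP-40 at 4°C. The supernatant after 21,000xg for 90 min was taken as soluble protein and measured by TMTpro 16plex LC-MS/MS with channel sums equalised. Thermal stability is reported relative to control samples, with values from duplicates. Fold changes are given on a log2 scale.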

ibrutinib = compound: C=CC(=O)N1CCC[C@@H](n2nc(-c3ccc(Oc4ccccc4)cc3)c3c(N)ncnc32)C1 [ibrutinib]
Outline: as §1

[1] = compound: CC(=O)c1cnc2ccc(-c3cc(Cl)c(O)c(Cl)c3)nc2c1N[C@H]1CC[C@H](CN(C)C)CC1
Outline: as §1

ralimetinib = compound: CC(C)(C)Cn1c(N)nc2ccc(-c3[nH]c(C(C)(C)C)nc3-c3ccc(F)cc3)nc21 [ralimetinib]
Outline: as §1

[2] = compound: CC(C)(O)CC(=O)NCCn1ccc2ncnc(Nc3ccc(Oc4cccc(C(F)(F)F)c4)c(Cl)c3)c21
Outline: as §1

[3] = compound: CC(C)C1=C2N=C(C=C(N2N=C1)NCC3=CC=CC=C3)NCCCCCCN
Outline: as §1

[4] = compound: CC(C)C[C@@H](C=O)NC(=O)[C@H](CC(C)C)NC(=O)[C@H](CC(C)C)NC(=O)OCc1ccccc1
Outline: as §1

pinometostat = compound: CC(C)N(C[C@H]1O[C@@H](n2cnc3c(N)ncnc32)[C@H](O)[C@@H]1O)[C@H]1C[C@@H](CCc2nc3cc(C(C)(C)C)ccc3[nH]2)C1 [pinometostat]
Outline: as §1

[5] = compound: CC1=C(C(CC(=O)N1)C2=CC=C(C=C2)C(F)(F)F)C(=O)NC3=C(C=C4C(=C3)C=NN4)F
Outline: as §1

[6] = compound: CC1=C(C2=C(C=C1)C(=O)C3=CC=CC=C3N2CCCN)C
Outline: as §1

Measured: log2 fold change

DHRS3 (UniProt O75911)
inactive: IRAK-1-4 Inhibitor I 0 | ibrutinib 0.027 | [1] -0.083 | ralimetinib 0.001 | [2] 0.143 | [3] 0.018 | [4] -0.017 | pinometostat -0.056 | [5] -0.055 | [6] 0.03

EFCAB14 (UniProt O75071)
inactive: IRAK-1-4 Inhibitor I -0.016 | ibrutinib 0.043 | [1] -0.196 | ralimetinib 0.135 | [2] -0.009 | [3] -0.127 | [4] -0.063 | pinometostat -0.061 | [5] -0.035 | [6] 0.006

DDX4 (UniProt Q9NQI0)
Chain of UniProt Q9NQI0 (Q9NQI0 whole entry, looked up): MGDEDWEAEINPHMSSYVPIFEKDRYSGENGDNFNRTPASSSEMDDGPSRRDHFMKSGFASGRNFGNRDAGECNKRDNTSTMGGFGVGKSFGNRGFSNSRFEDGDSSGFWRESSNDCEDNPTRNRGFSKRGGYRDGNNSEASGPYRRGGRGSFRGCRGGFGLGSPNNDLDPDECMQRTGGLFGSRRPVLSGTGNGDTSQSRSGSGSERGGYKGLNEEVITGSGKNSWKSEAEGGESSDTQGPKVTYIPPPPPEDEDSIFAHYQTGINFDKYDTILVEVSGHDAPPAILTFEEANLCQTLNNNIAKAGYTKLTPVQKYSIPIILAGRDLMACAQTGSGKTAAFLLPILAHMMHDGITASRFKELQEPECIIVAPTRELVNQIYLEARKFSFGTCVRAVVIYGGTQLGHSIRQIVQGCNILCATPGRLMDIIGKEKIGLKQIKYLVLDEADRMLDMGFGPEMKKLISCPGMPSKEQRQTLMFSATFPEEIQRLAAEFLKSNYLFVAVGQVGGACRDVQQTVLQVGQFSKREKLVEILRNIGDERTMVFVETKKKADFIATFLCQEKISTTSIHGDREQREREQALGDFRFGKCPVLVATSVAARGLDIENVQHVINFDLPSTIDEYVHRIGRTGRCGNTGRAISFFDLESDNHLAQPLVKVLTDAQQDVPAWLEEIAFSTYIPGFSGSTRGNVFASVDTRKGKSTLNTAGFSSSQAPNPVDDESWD
inactive: IRAK-1-4 Inhibitor I -0.033 | ibrutinib -0.046 | [1] -0.035 | ralimetinib -0.063 | [2] 0.203 | [3] 0.02 | [4] 0.239 | pinometostat 0.24 | [5] 0.03 | [6] 0.033

DIP2A (UniProt Q14689)
inactive: IRAK-1-4 Inhibitor I -0.036 | ibrutinib 0.053 | [1] -0.06 | ralimetinib 0.102 | [2] 0.003 | [3] -0.023 | [4] 0.118 | pinometostat 0.064 | [5] 0.084 | [6] 0.018

EEF1B2 (UniProt P24534)
Chain of UniProt P24534 (P24534 whole entry, looked up): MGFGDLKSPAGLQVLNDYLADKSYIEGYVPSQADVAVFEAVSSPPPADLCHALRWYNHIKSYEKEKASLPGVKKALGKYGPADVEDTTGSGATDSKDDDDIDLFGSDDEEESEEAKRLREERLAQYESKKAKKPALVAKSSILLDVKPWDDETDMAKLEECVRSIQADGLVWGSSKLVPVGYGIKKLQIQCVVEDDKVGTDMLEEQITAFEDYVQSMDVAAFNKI
inactive: IRAK-1-4 Inhibitor I -0.01 | ibrutinib -0.054 | [1] 0.009 | ralimetinib 0.003 | [2] 0.011 | [3] -0.069 | [4] 0.04 | pinometostat 0.001 | [5] -0.027 | [6] 0.047

DDOST (UniProt P39656)
inactive: IRAK-1-4 Inhibitor I -0.038 | ibrutinib -0.027 | [1] 0.057 | ralimetinib 0.156 | [2] 0.015 | [3] -0.081 | [4] -0.036 | pinometostat 0.015 | [5] 0.024 | [6] -0.041

DPP8 (UniProt Q6V1X1)
Chain of UniProt Q6V1X1 (Q6V1X1 whole entry, looked up): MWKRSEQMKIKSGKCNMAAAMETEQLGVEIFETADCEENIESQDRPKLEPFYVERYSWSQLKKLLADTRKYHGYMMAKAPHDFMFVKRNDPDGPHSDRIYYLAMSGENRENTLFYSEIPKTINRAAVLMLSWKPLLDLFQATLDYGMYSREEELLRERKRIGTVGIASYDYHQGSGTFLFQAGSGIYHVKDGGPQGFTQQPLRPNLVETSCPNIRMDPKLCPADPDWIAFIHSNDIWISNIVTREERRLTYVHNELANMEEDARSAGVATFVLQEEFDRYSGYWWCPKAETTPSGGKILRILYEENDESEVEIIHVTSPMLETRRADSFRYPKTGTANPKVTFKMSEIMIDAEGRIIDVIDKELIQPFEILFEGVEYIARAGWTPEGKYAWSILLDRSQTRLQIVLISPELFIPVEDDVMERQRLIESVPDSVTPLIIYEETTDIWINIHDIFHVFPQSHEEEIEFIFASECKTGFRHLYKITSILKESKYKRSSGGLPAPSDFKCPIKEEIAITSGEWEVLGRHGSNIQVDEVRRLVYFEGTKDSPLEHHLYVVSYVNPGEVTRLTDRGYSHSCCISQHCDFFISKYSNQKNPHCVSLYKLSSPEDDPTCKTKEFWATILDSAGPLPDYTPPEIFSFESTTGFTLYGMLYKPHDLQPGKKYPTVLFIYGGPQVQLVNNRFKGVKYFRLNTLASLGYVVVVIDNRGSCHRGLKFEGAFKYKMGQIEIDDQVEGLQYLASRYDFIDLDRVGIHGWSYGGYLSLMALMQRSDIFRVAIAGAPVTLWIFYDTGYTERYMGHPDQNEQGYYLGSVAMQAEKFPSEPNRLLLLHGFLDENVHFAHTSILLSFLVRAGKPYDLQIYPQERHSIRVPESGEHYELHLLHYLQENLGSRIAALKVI
inactive: IRAK-1-4 Inhibitor I 0.002 | ibrutinib -0.001 | [1] -0.035 | ralimetinib -0.046 | [2] -0.005 | [3] 0.059 | [4] 0.015 | pinometostat -0.018 | [5] 0.004 | [6] 0.12

FAM118B (UniProt Q9BPY3)
inactive: IRAK-1-4 Inhibitor I 0.039 | ibrutinib 0.073 | [1] -0.118 | ralimetinib 0.051 | [2] -0.199 | [3] -0.145 | [4] 0.065 | pinometostat -0.024 | [5] 0.014 | [6] 0.042

DNAJB12 (UniProt Q9NXW2)
active: ralimetinib -0.767
inactive: IRAK-1-4 Inhibitor I -0.026 | ibrutinib 0.004 | [1] -0.013 | [2] -0.032 | [3] -0.012 | [4] 0.076 | pinometostat 0.021 | [5] 0.05 | [6] 0.022

DCTN1 isoform 4 (UniProt Q14203)
inactive: IRAK-1-4 Inhibitor I -0.101 | ibrutinib -0.02 | [1] -0.001 | ralimetinib 0.114 | [2] -0.086 | [4] 0.07 | pinometostat 0.138 | [5] -0.002 | [6] 0.019
active: [3] -0.303

FAM160B1 (UniProt Q5W0V3)
inactive: IRAK-1-4 Inhibitor I 0.019 | ibrutinib 0.012 | [1] 0.03 | ralimetinib 0.005 | [2] -0.05 | [4] 0.019 | pinometostat -0.019 | [5] -0.036 | [6] -0.051
active: [3] -0.285

EED, A0A5F9ZI63
inactive: IRAK-1-4 Inhibitor I -0.032 | ibrutinib -0.012 | [1] -0.041 | ralimetinib 0.042 | [2] 0.053 | [3] 0.05 | [4] 0.03 | pinometostat 0.052 | [5] -0.001 | [6] 0.145

FAM117A (UniProt Q9C073)
active: [1] -0.833
inactive: IRAK-1-4 Inhibitor I -0.004 | ibrutinib 0.001 | ralimetinib -0.125 | [2] -0.068 | [3] -0.102 | [4] 0.126 | pinometostat -0.003 | [5] 0.042 | [6] 0.011

EVC2 (UniProt Q86UK5)
Chain of UniProt Q86UK5 (Q86UK5 whole entry, looked up): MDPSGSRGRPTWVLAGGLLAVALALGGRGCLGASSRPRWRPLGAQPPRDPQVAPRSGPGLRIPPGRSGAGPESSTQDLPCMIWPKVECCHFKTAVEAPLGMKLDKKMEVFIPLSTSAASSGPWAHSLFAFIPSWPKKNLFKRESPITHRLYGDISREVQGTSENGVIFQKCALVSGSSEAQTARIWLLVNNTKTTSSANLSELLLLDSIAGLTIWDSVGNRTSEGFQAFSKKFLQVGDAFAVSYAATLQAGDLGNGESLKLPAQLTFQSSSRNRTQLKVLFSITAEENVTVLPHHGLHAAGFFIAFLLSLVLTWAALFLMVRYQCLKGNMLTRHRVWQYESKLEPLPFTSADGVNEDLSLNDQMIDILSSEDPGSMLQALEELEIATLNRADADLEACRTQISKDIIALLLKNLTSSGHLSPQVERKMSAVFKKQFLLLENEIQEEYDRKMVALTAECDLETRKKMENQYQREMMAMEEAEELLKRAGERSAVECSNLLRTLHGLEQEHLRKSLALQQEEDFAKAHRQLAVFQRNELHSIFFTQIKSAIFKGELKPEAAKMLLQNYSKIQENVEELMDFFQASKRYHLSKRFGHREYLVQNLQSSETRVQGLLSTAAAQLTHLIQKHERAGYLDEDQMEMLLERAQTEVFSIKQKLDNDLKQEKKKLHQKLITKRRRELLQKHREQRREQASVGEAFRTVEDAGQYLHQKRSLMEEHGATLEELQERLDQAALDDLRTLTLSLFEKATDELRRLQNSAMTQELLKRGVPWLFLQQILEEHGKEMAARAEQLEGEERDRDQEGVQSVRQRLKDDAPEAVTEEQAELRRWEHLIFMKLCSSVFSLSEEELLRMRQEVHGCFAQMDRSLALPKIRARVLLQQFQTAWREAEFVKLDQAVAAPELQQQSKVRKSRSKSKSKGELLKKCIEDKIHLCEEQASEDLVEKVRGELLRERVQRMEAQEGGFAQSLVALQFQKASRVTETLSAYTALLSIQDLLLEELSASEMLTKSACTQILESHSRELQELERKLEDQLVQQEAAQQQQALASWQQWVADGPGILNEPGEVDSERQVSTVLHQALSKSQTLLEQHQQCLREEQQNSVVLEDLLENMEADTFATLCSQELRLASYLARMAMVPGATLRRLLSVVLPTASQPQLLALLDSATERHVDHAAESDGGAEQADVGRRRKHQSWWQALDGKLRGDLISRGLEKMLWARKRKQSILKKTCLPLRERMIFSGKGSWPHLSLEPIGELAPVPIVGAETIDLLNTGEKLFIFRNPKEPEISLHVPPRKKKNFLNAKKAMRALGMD
inactive: IRAK-1-4 Inhibitor I 0.052 | ibrutinib 0.032 | [1] -0.061 | ralimetinib -0.15 | [2] 0.038 | [3] 0.064 | [4] 0.038 | pinometostat -0.011 | [5] 0.091 | [6] -0.014

CTSA (UniProt P10619)
inactive: IRAK-1-4 Inhibitor I -0.006 | ibrutinib 0.017 | [1] 0.038 | ralimetinib -0.027 | [2] 0.027 | [3] -0.204 | [4] -0.017 | pinometostat 0.014 | [5] 0.014 | [6] -0.058

F5 (UniProt P12259)
inactive: IRAK-1-4 Inhibitor I 0.006 | ibrutinib 0.064 | [1] 0.003 | ralimetinib -0.042 | [2] 0.168 | [3] -0.088 | [4] 0.001 | pinometostat -0.016 | [5] -0.017 | [6] -0.129

DPH5 isoform 5 (UniProt Q9H2P9)
inactive: IRAK-1-4 Inhibitor I 0.036 | ibrutinib 0.025 | [1] -0.01 | ralimetinib -0.018 | [2] -0.053 | [3] 0.045 | [4] -0.071 | pinometostat -0.009 | [5] 0.022 | [6] 0.027

ESYT1 isoform 2 (UniProt Q9BSJ8)
Chain of UniProt Q9BSJ8 (Q9BSJ8 whole entry, looked up): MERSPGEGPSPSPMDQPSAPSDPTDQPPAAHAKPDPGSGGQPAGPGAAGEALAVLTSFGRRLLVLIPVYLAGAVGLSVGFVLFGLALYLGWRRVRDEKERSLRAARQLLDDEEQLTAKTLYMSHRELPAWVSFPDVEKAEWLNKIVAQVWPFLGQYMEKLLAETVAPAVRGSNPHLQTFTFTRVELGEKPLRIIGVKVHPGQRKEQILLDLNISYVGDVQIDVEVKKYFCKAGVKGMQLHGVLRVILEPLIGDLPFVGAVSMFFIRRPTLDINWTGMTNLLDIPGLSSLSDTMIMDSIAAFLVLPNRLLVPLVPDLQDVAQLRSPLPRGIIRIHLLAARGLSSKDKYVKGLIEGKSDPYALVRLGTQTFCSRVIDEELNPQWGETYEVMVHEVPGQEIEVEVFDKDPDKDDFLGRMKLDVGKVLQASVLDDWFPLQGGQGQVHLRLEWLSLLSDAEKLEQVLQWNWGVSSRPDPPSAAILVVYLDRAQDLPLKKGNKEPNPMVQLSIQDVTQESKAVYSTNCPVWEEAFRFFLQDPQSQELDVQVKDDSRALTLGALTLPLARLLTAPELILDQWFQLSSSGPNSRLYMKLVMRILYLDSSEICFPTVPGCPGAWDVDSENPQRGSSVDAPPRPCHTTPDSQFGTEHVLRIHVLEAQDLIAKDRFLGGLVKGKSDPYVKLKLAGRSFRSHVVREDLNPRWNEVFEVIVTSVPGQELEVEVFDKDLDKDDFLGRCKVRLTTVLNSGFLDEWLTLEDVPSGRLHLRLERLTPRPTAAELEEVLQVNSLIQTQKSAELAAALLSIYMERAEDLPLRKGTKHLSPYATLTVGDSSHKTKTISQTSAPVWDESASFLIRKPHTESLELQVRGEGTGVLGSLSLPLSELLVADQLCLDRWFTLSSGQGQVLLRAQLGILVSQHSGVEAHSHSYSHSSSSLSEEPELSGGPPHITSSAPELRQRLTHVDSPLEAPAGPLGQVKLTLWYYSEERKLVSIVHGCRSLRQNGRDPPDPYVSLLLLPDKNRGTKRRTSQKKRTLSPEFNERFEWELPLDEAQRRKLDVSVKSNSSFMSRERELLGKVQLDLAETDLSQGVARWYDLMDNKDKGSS
active: [3] -0.321
inactive: IRAK-1-4 Inhibitor I -0.126 | ibrutinib -0.046 | [1] -0.048 | ralimetinib 0 | [2] -0.075 | [4] 0.053 | pinometostat 0.152 | [5] -0.018 | [6] 0.031

DYRK1A isoform 2 (UniProt Q13627)
active: [1] -0.358
inactive: IRAK-1-4 Inhibitor I -0.001 | ibrutinib -0.009 | ralimetinib -0.046 | [2] -0.042 | [3] -0.254 | [4] 0.064 | pinometostat 0.055 | [5] -0.014 | [6] 0.144

EEF1A1 (UniProt P68104)
inactive: IRAK-1-4 Inhibitor I 0.133 | ibrutinib 0.121 | [1] 0.05 | ralimetinib 0.133 | [2] -0.052 | [3] -0.037 | [4] -0.019 | pinometostat -0.028 | [5] 0.01 | [6] -0.178

CUTA isoform 2 (UniProt O60888)
Chain of UniProt O60888 (O60888 whole entry, looked up): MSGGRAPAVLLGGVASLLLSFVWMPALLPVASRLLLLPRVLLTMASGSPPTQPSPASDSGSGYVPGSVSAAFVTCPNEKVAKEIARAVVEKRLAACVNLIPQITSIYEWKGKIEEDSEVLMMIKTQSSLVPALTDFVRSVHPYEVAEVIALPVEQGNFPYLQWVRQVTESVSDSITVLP
inactive: IRAK-1-4 Inhibitor I 0.074 | ibrutinib -0.018 | [1] 0.085 | ralimetinib -0.046 | [2] -0.104 | [3] 0.038 | [4] -0.09 | pinometostat -0.009 | [5] 0.005 | [6] 0.15

FAM50A (UniProt Q14320)
inactive: IRAK-1-4 Inhibitor I -0.014 | ibrutinib -0.011 | [1] -0.01 | ralimetinib -0.029 | [2] -0.027 | [3] 0 | [4] 0.043 | pinometostat -0.016 | [5] -0.026 | [6] 0.053

ETNK1 (UniProt Q9HBU6)
inactive: IRAK-1-4 Inhibitor I 0.035 | ibrutinib -0.05 | [1] 0.044 | ralimetinib -0.017 | [2] -0.205 | [3] 0.087 | [4] 0.043 | pinometostat 0.019 | [5] -0.015 | [6] 0.079

FAAP100 (UniProt Q0VG06)
inactive: IRAK-1-4 Inhibitor I 0.026 | ibrutinib -0.247 | [1] -0.025 | ralimetinib -0.065 | [2] -0.085 | [3] -0.043 | [4] -0.05 | pinometostat 0.013 | [5] -0.097 | [6] 0.055

CTSB (UniProt P07858)
inactive: IRAK-1-4 Inhibitor I -0.009 | ibrutinib 0.032 | [1] 0.013 | ralimetinib -0.044 | [2] 0.011 | [4] 0.037 | pinometostat -0.031 | [5] 0.042 | [6] -0.053
active: [3] -0.426

EIF4A1 (UniProt P60842)
inactive: IRAK-1-4 Inhibitor I -0.008 | ibrutinib -0.022 | [1] -0.131 | ralimetinib 0.026 | [2] -0.151 | [3] -0.124 | [4] -0.001 | pinometostat 0.016 | [5] -0.011 | [6] 0.017

DNAJC1 (UniProt Q96KC8)
Chain of UniProt Q96KC8 (Q96KC8 whole entry, looked up): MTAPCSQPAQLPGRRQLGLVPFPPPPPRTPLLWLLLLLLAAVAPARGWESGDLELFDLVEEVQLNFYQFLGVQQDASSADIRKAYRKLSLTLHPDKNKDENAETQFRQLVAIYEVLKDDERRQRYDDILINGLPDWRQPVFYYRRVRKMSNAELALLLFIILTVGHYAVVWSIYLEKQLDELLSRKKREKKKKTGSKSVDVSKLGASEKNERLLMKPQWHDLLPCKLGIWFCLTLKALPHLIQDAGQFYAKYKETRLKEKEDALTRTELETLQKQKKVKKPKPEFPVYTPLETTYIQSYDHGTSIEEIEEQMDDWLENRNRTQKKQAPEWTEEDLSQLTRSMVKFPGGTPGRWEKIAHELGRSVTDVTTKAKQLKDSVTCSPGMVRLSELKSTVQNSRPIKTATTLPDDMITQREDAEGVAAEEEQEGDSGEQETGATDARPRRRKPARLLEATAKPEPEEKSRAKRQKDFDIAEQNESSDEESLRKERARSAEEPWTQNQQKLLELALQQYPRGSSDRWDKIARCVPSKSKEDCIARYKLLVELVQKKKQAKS
inactive: IRAK-1-4 Inhibitor I 0.017 | ibrutinib 0.02 | [1] -0.026 | ralimetinib -0.081 | [2] -0.117 | [4] 0.025 | pinometostat -0.037 | [5] -0.012 | [6] 0.019
active: [3] -0.462

CUX1 isoform 3 (UniProt P39880)
inactive: IRAK-1-4 Inhibitor I 0.019 | ibrutinib -0.033 | [1] -0.032 | ralimetinib -0.065 | [2] -0.047 | [3] 0.008 | [4] 0.116 | pinometostat -0.018 | [5] 0.015 | [6] 0.153

DNAJC19 (UniProt Q96DA6)
inactive: IRAK-1-4 Inhibitor I 0.045 | ibrutinib 0.024 | [1] 0.038 | ralimetinib 0.029 | [2] -0.054 | [3] -0.153 | [4] -0.006 | pinometostat -0.013 | [5] 0.016 | [6] 0.023

FAM122A (UniProt Q96E09)
inactive: IRAK-1-4 Inhibitor I 0.002 | ibrutinib 0.016 | [1] -0.015 | ralimetinib -0.053 | [2] 0.105 | [3] 0.066 | [4] 0.016 | pinometostat -0.008 | [5] 0.007 | [6] -0.117
